From PubChem BioAssay (NCATS) come the findings set out here.

Records with an inconclusive call do not appear. Activity calls are given as the source filed them. Calls follow the shape of the dose curve; as a rule, active = well fitted curve in either direction with a large enough effect (not every such curve was filed as active); inconclusive = small, poorly fitted or top-dose-only effect, or another doubt; inactive = flat fitted curve, though single readings scatter.
% is scaled to controls: 0 for no effect and ±100 for the full control effect.

The test is described as follows: Stat Signaling Pathway (AID 446).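 Also: SIE-controlled beta-lactamase reporter measured as 460/530 nm FRET emission ratio.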 The note with it: ME-180 (cervical carcinoma) SIE beta-lactamase reporter, IL-6 stimulated, 5 h; at 17.2 µM (top of the series) unless noted. In a few lines:
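Normalization used AC90 stimulation (300 pM IL-6) and AC90 inhibition (125 nM pan-JAK inhibitor at 40 pM IL-6). The underlying signal is SIE-driven beta-lactamase in ME-180 cells after 5 h IL-6 exposure with compound.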
Take `CCOC(=O)c1c(-c2cccs2)csc1NC(=O)c1ccncc1`: the activity, negative = inhibition is 1.61% (inactive).
With `CC[C@]1(O)C[C@H]2CN(CCc3c([nH]c4ccccc34)[C@](C(=O)OC)(c3cc4c(cc3OC)N(C)[C@@H]3[C@](O)(C(=O)OC)[C@H](OC(C)=O)[C@]5(CC)C=CCN6CC[C@]43[C@@H]65)C2)C1` the figure was -18.9% [at 38 µM] (inactive); with `C=CCn1c(=S)[nH]c2nc3c(cc2c1=O)COC(C)(C)C3`, 3.02% (inactive).
Next, `FC(F)(F)c1cc(CO[C@@H]2CCCN[C@H]2c2ccccc2)cc(C(F)(F)F)c1`: -14.5% [at 38 µM] (inactive); `OC1(C2(O)CC(c3ccccc3)ON2)CCCCC1` (stereo not given): -6.74% (inactive); `COCCCNc1nc2c(c(=O)[nH]c(=O)n2C)n1CC(O)COc1ccccc1` (stereo not given): -9.93% (inactive).
With `O=C(/C=C\c1ccc(O)cc1)c1ccc(O)cc1O` the figure was 25.4% [at 38 µM] (inactive).
Take `COC(=O)[C@@H](NC(=O)c1cc(-c2ccccc2)nc2ccccc12)c1ccccc1`: the activity, negative = inhibition was 1.95% [at 38 µM] (inactive).
Next, `Cc1cc(C)c(-n2c(O)c(C=NCCN3CCOCC3)c(=O)[nH]c2=O)c(C)c1`: 4.18% (inactive); `CN1CCc2cc(O)c(O)cc2[C@H](c2ccccc2)C1`: -12.3% [at 38 µM] (inactive); `COc1cc(/C=C\C(=O)N2CCC=CC2=O)cc(OC)c1OC`: -101% (active).
With `COc1ccc(NC(=O)CSC2=C(C#N)C(c3ccco3)C3=C(CCCC3=O)N2)c(OC)c1` (stereo not given) the figure was -8.16% (inactive).
For `O=C(O)C1CC=CCC1C(=O)N1CCN(c2nc(-c3ccccc3)c3ccccc3n2)CC1` (stereo not given), the activity, negative = inhibition is 9.49% (inactive).
Next, `COc1cc([C@H]2c3cc4c(cc3[C@@H](O[C@H]3O[C@H]5CO[C@@H](C)O[C@H]5[C@@H](O)[C@@H]3O)[C@@H]3COC(=O)[C@H]23)OCO4)cc(OC)c1O`: -20.6% (inactive); `CCOC(=O)C1/C(=N\O)CC(C)(O)C(C(=O)OCC)C1c1ccc(OC)c(OC)c1` (stereo not given): 0.164% (inactive).
